Among all 69,000 compounds or so, about 1,000 (1.4%) showed an effect of 50% or more. The sample holds strong results, similar compounds and a random draw of the others, so the mix is not that of the screen.

This assay relates to Leishmania donovani. Nature of the assay: Leishmania intramacrophage assay. Format: functional, organism-based. Set-up: scale not given: in the data most compounds retested in dose-response had high values.

Take `N#Cc1ccc(N2CC3(CCN(c4nccs4)C3)C2)nc1.O=CO.O=CO`: the “Percent Effect” value (30.3 µM, […]) was 9.16%.

Take `CCN1CC2(CCC1=O)CCN(CCOc1ccc(F)cc1)CC2`: the “Percent Effect” value (30.3 µM, […]) was 19.57%.

Turning to `CCN1CC2(CCN(CCOc3ccc(F)cc3)CC2)CC1=O`, the “Percent Effect” value (30.3 µM, […]) was 52.2%.

For `O=C1CC2(CCCC2)CN1CCOc1ccc(F)cc1`, where the note is “30.3 µM, […]”, the “Percent Effect” value is 12.36%.

Take `Cn1cc(C(=O)OC2CN(c3nc4c(C(F)(F)F)cccc4s3)C2)nn1`: the “Percent Effect” value (30.3 µM, […]) came out at 15.05%.

As to `Cc1ccc(C(=O)NCC(O)CN2CCCC2=O)cc1Cl` (stereo not given), the “Percent Effect” value (30.3 µM, […]) is given as -2.277%.

Take `Cn1c(CCNC(=O)C2CCCN(C3CCOCC3)C2)n[nH]c1=O` (stereo not given): the “Percent Effect” value (30.3 µM, […]) came out at 60.82%.

As for `O=C(NCCc1c[nH]cn1)C1CCCN(C2CCOCC2)C1` (stereo not given), the “Percent Effect” value (30.3 µM, […]) is on record as -4.763%.

For the compound `Cc1csc(CCNC(=O)C2CCCN(C3CCOCC3)C2)n1` (stereo not given), the “Percent Effect” value (30.3 µM, […]) was -3.021%.

For `CC(C)c1nc(CN(C)C(=O)C2CC(=O)N(Cc3ccncc3)C2)cs1` (stereo not given), for the setting “30.3 µM, […]”, the “Percent Effect” value is 1.333%.

As for `Cn1ccnc1CN1CCC2(CC1)CC(NC(=O)c1ccccn1)CO2.O=C(O)C(F)(F)F` (stereo not given), the “Percent Effect” value (30 µM, 30.03 µM) stood at 2.919%.

Turning to `O=C(NC1COC2(CCN(Cc3ccccn3)CC2)C1)c1ccccn1.O=C(O)C(F)(F)F` (stereo not given), the “Percent Effect” value (30 µM, 30.03 µM) is given as 99.23%.

In the case of `Cc1nc(C(=O)N(C)C)nn1-c1ccccc1C(C)C`, under “30.3 µM, […]”, the “Percent Effect” value is recorded as 17.02%.

On to `CCN1CC2(CC1=O)CN(Cc1cnn(C)c1)CCN(C(C)=O)C2.O=C(O)C(F)(F)F` (stereo not given), for which, where the note is “30 µM, 30.03 µM”, the “Percent Effect” value amounted to 8.348%.

For `O=C(NCCc1ccccc1)C1CCC(Cn2cnnn2)CC1` (stereo not given), the “Percent Effect” value (30 µM, 30.03 µM) is given as 4.824%.

With `COCC(=O)N1CCN(S(=O)(=O)c2ccccc2)[C@H]2CS(=O)(=O)C[C@H]21`, the “Percent Effect” value (30.3 µM, […]) turned out to be 50.92%.

With `CCC(=O)N1CCN(S(=O)(=O)c2cccc(F)c2)[C@H]2CS(=O)(=O)C[C@H]21`, the “Percent Effect” value (30.3 µM, […]) is listed as 19.41%.

Take `COCC(=O)N1CCN(S(=O)(=O)c2cccs2)[C@H]2CS(=O)(=O)C[C@H]21`: the “Percent Effect” value (30.3 µM, […]) is -6.326%.

As for `CS(=O)(=O)CC(=O)N1C[C@@H]2COC[C@]2(c2nnc(C3CC3)o2)C1`, the “Percent Effect” value (30 µM, 30.03 µM) turned out to be 6.501%.

Turning to `COc1cccc2c1ccn2CCC(=O)Nc1c2c(nn1C)CSC2`, the “Percent Effect” value (30.3 µM, […]) is on record as -9.12%.

As for `CCN(CC)C(=O)CS(=O)(=O)c1cc(OC)c(OC)cc1C`, the “Percent Effect” value (30.3 µM, […]) is given as -79.93%.

With `N#Cc1c(F)cccc1N1CCN(C(=O)Nc2nncs2)CC1`, under “30.3 µM, […]”, the “Percent Effect” value is 50.08%.

With `N#Cc1c(F)cccc1N1CCC(C(=O)Nc2nccs2)CC1`, the “Percent Effect” value (30.3 µM, […]) is 8.432%.

Turning to `N#Cc1c(F)cccc1N1CCCC(C(=O)Nc2nncs2)C1` (stereo not given), the “Percent Effect” value (30.3 µM, […]) is reported as 39.68%.

Consider `COCCN(Cc1ccccc1)Cc1nc(-c2ccsc2)no1`, for which the “Percent Effect” value (30.3 µM, […]) was determined as 22.89%.

`Cc1cc(C2CCC2)nc(NCC(C)(C)N2CCCC2)n1`: the “Percent Effect” value (30.3 µM, […]) was determined as 9.291%.

With `CCN1CCN(C(C)(C)CNc2nc(C)cc(C3CCC3)n2)CC1`, the “Percent Effect” value (30.3 µM, […]) came out at 54.39%.

As for `Cc1cc(C2CCC2)nc(NCC(C)(C)N2CCOCC2)n1`, the “Percent Effect” value (30.3 µM, […]) stood at 23.38%.

`CCc1nc(C)c([C@H]2CN(C)C[C@@H]2C(=O)NCCc2cnccn2)[nH]1`: the “Percent Effect” value (30 µM, 30.03 µM) stood at 23.64%.

For `CCNC(=O)NC(=O)CN1CCOC(c2ccccc2Cl)C1` (stereo not given), where the note is “30.3 µM, […]”, the “Percent Effect” value stood at 7.788%.

As for `CN(C)CCNc1cc(-c2ncccn2)c2cc[nH]c2n1`, for the setting “30.3 µM, […]”, the “Percent Effect” value stood at 4.01%.

With `COc1ccc2c(c1OC)Cc1c-2nc(N)c(C#N)c1C1CCOC1` (stereo not given), the “Percent Effect” value (30.3 µM, […]) is on record as 11.41%.

As for `COc1ccc2c(c1)Cc1c-2nc(N)c(C#N)c1C1CCOC1` (stereo not given), the “Percent Effect” value (30.3 µM, […]) was 63.86%.

In the case of `N#Cc1c(N)nc2c(c1C1CCOC1)CCc1cc(O)ccc1-2` (stereo not given), for the setting “30.3 µM, […]”, the “Percent Effect” value is recorded as -89.94%.

With `Cc1nn(C)c(N(C)C)c1CNCc1cccc(OCCN(C)C)c1`, the “Percent Effect” value (30 µM, 30.03 µM) is given as -13.13%.

`COc1cccc(CN(C)C(=O)CN2CC(n3nc(C)cc3C)C2)c1`: for the setting “30 µM, 30.03 µM”, the “Percent Effect” value was 4.207%.

With `Cc1cc(C)n(C2CN(CC(=O)N(C)Cc3ccco3)C2)n1`, the “Percent Effect” value (30.3 µM, […]) is listed as -0.4731%.

`COc1ccccc1CN(C)C(=O)CN1CC(n2nc(C)cc2C)C1`: the “Percent Effect” value (30.3 µM, […]) was determined as 72.41%.

In the case of `CC(=O)N1CCC(N2CC[C@H](c3nc4cc(C)ccc4o3)C2)CC1`, for the setting “30.3 µM, […]”, the “Percent Effect” value is on record as 22.67%.

In the case of `CCn1nc(C)c2ncnc(NCC(=O)N3CCOCC3)c21`, the “Percent Effect” value (30 µM, 30.03 µM) came to 13.04%.

Turning to `CCN(CC)C(=O)Cn1ccc2cc(NC(=O)NC3CC3)ccc21`, the “Percent Effect” value (30 µM) is 18.91%.

Take `O=C(O)C(F)(F)F.O=C1CC[C@H]2[C@H](CCN2c2ncccn2)N1c1ccccc1`: the “Percent Effect” value (30.3 µM, […]) was determined as 50.79%.

Consider `O=C(c1cnccn1)N1CC[C@H]2[C@@H]1CCC(=O)N2c1cccnc1`, for which the “Percent Effect” value (30.3 µM, […]) was determined as 69.01%.

As for `O=C(O)C(F)(F)F.O=C1CC[C@H]2[C@H](CCN2c2ncc(F)cn2)N1c1ccccc1`, the “Percent Effect” value (30.3 µM, […]) was determined as 36.83%.

As to `O=C(c1cccs1)N1CC[C@H]2[C@@H]1CCC(=O)N2c1cccnc1`, for the setting “30.3 µM, […]”, the “Percent Effect” value is listed as -14.6%.

For `O=C(c1cscn1)N1CC[C@H]2[C@@H]1CCC(=O)N2c1ccccc1`, the “Percent Effect” value (30.3 µM, […]) was 4.628%.

As for `Cc1ccoc1C(=O)N1CC[C@H]2[C@@H]1CCC(=O)N2c1cccnc1.O=C(O)C(F)(F)F`, the “Percent Effect” value (30.3 µM, […]) was 3.255%.

Turning to `Cc1cnc(C(=O)N2CC[C@H]3[C@@H]2CCC(=O)N3c2cccnc2)cn1.O=C(O)C(F)(F)F`, the “Percent Effect” value (30.3 µM, […]) turned out to be 26.72%.

Consider `Cc1ccc(C(=O)N2CC[C@H]3[C@@H]2CCC(=O)N3c2cccnc2)o1.O=C(O)C(F)(F)F`, for which the “Percent Effect” value (30.3 µM, […]) came to 56.88%.

Take `Cc1cnc(N2CC[C@H]3[C@@H]2CCC(=O)N3c2ccccc2)nc1.O=C(O)C(F)(F)F`: the “Percent Effect” value (30.3 µM, […]) worked out at 39.44%.

For the origin of these results see ChEMBL document CHEMBL3988442, “University of Dundee, Small-Polar-MMV Screening Library” (2021).
